Hit rate of the full screen: of about 310,000 compounds, about 14,000 (4.5%) showed an effect of 50% or more. Effects have a minus sign here. The list comes from a sample in which strong results are over-represented; it also holds similar structures and randomly drawn compounds.
These molecules were tested against human ether-à-go-go-related gene (hERG) potassium channel (human, UniProt Q12809) (assay: primary screen, population patch clamp on CHO cells stably expressing hERG; higher = less effect of the substance).
human ether-à-go-go-related gene (hERG) potassium channel, sequence (Q12809 whole entry, looked up): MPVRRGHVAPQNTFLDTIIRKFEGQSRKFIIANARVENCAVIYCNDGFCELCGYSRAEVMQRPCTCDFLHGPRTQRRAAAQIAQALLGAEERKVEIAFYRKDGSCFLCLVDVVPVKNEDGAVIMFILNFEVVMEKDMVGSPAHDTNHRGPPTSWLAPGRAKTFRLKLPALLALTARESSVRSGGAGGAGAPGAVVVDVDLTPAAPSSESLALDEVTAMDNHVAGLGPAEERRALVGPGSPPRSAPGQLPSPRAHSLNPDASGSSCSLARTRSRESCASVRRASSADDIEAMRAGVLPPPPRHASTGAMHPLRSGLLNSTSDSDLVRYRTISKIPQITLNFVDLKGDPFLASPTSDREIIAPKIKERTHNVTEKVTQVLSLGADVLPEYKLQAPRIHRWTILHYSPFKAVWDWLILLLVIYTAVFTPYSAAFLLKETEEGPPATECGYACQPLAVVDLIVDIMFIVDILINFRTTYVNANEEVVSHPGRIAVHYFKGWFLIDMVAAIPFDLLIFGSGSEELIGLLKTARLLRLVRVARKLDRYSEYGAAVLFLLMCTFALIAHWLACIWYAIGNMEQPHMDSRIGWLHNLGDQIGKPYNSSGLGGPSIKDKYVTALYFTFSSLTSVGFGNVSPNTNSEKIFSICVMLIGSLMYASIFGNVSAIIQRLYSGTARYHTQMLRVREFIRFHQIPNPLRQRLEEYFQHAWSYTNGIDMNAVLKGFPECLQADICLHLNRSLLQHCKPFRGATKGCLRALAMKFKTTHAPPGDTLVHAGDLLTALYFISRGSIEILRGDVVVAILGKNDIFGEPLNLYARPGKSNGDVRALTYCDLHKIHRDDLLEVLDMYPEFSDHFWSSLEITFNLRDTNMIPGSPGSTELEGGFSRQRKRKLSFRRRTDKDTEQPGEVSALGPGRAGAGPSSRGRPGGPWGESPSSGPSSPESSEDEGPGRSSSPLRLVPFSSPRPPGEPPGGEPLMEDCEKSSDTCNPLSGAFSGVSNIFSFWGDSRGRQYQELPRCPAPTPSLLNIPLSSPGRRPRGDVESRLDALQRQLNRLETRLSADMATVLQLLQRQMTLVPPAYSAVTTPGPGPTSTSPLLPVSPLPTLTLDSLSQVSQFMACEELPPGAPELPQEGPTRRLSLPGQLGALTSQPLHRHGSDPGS
`CCN(CC(=O)Nc1ccc(C(=O)OC)cc1)C1CCCCC1` was tested, and the “hERG current change (%, negative = inhibition) at 10uM” value was -1.85%. In the case of `Cc1ccc(C)c(N(CC(=O)NN=C2CCCCCCC2)S(C)(=O)=O)c1`, the “hERG current change (%, negative = inhibition) at 10uM” value is reported as -5.63%. `COc1ccc(/C=C/C(=O)NC(=S)NN2CCCCC2c2cccnc2)cc1OC` (stereo not drawn) was tested, and the “hERG current change (%, negative = inhibition) at 10uM” value was 3.25%. In the case of `c1ccc(-c2[nH]ncc2CN2CCc3ccccc3C2)cc1`, the “hERG current change (%, negative = inhibition) at 10uM” value is reported as -2.39%. `CN(C(=S)Nc1ccc(F)cc1)C(c1ccccc1)c1ccccc1` was tested, and the “hERG current change (%, negative = inhibition) at 10uM” value was 11.1%. With `Cc1sc2ncnc(N(C)Cc3cccs3)c2c1C` the “hERG current change (%, negative = inhibition) at 10uM” value was -53%. For `COc1ccc(CCN(C)c2ccc(C(N)=O)cc2[N+](=O)[O-])cc1OC`, the “hERG current change (%, negative = inhibition) at 10uM” value was -6.3%. For `COc1ccc(CCNC(=O)c2c(C)nc3ccccn23)cc1OC`, the “hERG current change (%, negative = inhibition) at 10uM” value was -64.3%. With `COc1ccc(OCCCC(=O)Nc2ccc(N3CCCCC3)cc2)cc1.Cl` the “hERG current change (%, negative = inhibition) at 10uM” value was -1.87%. `CC(NC(=O)c1cc2ccccc2o1)c1cccs1` (stereo not drawn) was tested, and the “hERG current change (%, negative = inhibition) at 10uM” value was -15.6%. For `Cc1cc(Cl)ccc1NC(=S)N1CCN(Cc2ccc3c(c2)OCO3)CC1`, the “hERG current change (%, negative = inhibition) at 10uM” value was 4.84%. `O=C(CCCC(=O)N1CCN(c2ccc([N+](=O)[O-])cc2)CC1)c1ccccc1` was tested, and the “hERG current change (%, negative = inhibition) at 10uM” value was -72%. In the case of `Cc1ccc(NC(=O)CS(=O)(=O)c2c[nH]c3ccccc23)c(C)c1`, the “hERG current change (%, negative = inhibition) at 10uM” value is reported as 11.9%. `COc1cc2c(cc1OC)C(C)N(Cc1ccc3c(c1)OCO3)CC2` (stereo not drawn) was tested, and the “hERG current change (%, negative = inhibition) at 10uM” value was -3.76%. With `CN(c1ccccc1)S(=O)(=O)c1cc(C(=O)NCCCn2ccnc2)ccc1Cl` the “hERG current change (%, negative = inhibition) at 10uM” value was -60.3%. `CN(C)CCCN(Cc1cc2cc3c(cc2[nH]c1=O)OCO3)C(=S)Nc1cccc(Cl)c1` was tested, and the “hERG current change (%, negative = inhibition) at 10uM” value was -45.7%. For `COc1ccc(OCCOCCN2CCOCC2)cc1`, the “hERG current change (%, negative = inhibition) at 10uM” value was 5.25%. `Cc1ccc(OCc2nnc(SCc3ccc(C#N)cc3)n2-c2ccc(C)cc2)cc1` was tested, and the “hERG current change (%, negative = inhibition) at 10uM” value was -29.6%. For `CC1Cc2ccccc2N1C(=O)CN1CCC(n2nnc3cc(C(F)(F)F)ccc32)CC1` (stereo not drawn), the “hERG current change (%, negative = inhibition) at 10uM” value was -67.2%. For `O=C(CCCOc1ccccc1)N1CCN(c2ccccn2)CC1`, the “hERG current change (%, negative = inhibition) at 10uM” value was -8.9%. For `CC(C)NC(=O)C(=O)NCCN1CCN(C(=O)c2ccc(C(C)(C)C)cc2)CC1`, the “hERG current change (%, negative = inhibition) at 10uM” value was -3.01%. `COc1ccc([N+](=O)[O-])cc1Nc1c2ccccc2nc2ccccc12` was tested, and the “hERG current change (%, negative = inhibition) at 10uM” value was 9.54%. With `COC(=O)c1ccc(NC(=O)CSCc2ccccc2)cc1` the “hERG current change (%, negative = inhibition) at 10uM” value was -13.8%. For `COC(=O)c1ccccc1NC(=O)CN1CCCCC1`, the “hERG current change (%, negative = inhibition) at 10uM” value was 9.99%.
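Further: peak tail current of the secondary pulse compared with the same well before compound.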
